Only some compounds are listed: those with a hit (about 4% of all), similar ones and a draw of the others.
CF NFkB block – blocks PAF-induced NF-kB reporter in cystic fibrosis cells | KKLEB NF-kB-GFP reporter, GFP fluorescence overnight | inhibition, % at 5 µM | 0.86% of 360,000 active;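 active = at least 50% inhibition at 5 µM, scaled per plate between neutral and stimulator controls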;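 note: PAF is a Pseudomonas aeruginosa culture filtrate used as stimulus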
KKLEB cytotox – CF airway cell cytotoxicity counter-screen; 0.36% of 360,000 active; KKLEB CF airway cells viability, ATPlite luminescence, overnight; hits give low values; cells stimulated with P. aeruginosa culture filtrate; activity change (cytotoxicity), % at 5 µM; AID 602141;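 active = corrected activity change at or below -50% at 5 µM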
HIF-2a block – HIF-2a inhibition; inhibition, % at 18.8 µM; 0.72% of 360,000 active; 786-0 RCC cells HIF-2a reporter, luciferase luminescence, overnight;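 active = inhibition of the luminescence signal of 40% or more relative to plate controls, in a single-dose primary screen at 18.75 µM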
TROY signal inh – inhibitors of TROY-dependent NF-kB signaling | Q293 LMP1-TROYcd NF-kB luciferase reporter, 4 h | inhibition, % at 10 µM | 0.98% of 360,000 active | AID 1347056;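 active = compounds whose plate-normalised and pattern-corrected inhibition of the luciferase reporter signal at the single screening dose is 50% or more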
Peg3 promoter – reduces Peg3 promoter-driven luciferase expression in HeLa; HeLa PEG-Prom luciferase reporter, luminescence, overnight; inhibition, % at 20 µM; 1.7% of 360,000 active; AID 588405;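 active = inhibition of at least 50% at 20 µM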
TWEAK-Fn14 inh – blocks TWEAK-Fn14 interaction in a reporter cell assay. inhibition, % at 10 µM. TWEAK-stimulated Fn14 reporter cells, luciferase luminescence, 8 h. 2% of 360,000 active; in the data active = inhibition above about 50%
Large screens that a line does not name were inactive.

COc1ccccc1N1CCN(C(=O)CCCn2c(=S)[nH]c3ccccc3c2=O)CC1	Peg3 promoter 67.9
O=C(Nc1ccc(NC(=O)c2cc3ccccc3o2)cc1)c1ccc2c(c1)OCCO2	Peg3 promoter 78
Cc1cccc(OCC(O)Cn2c(=N)n(CCN3CCCCC3)c3ccccc32)c1 (centres undefined)	Peg3 promoter 94.9
O=C(c1ccncc1)N1CCN(c2cc(-c3ccccc3)nc3cc(-c4cccc(Cl)c4)nn23)CC1	TWEAK-Fn14 inh 69.7
Cc1cc(C)cc(NC(=O)/C=C/c2ccc([N+](=O)[O-])s2)c1	none
COC(=O)c1sccc1NC(=O)Nc1ccc(F)cc1F	none
COc1ccc(-c2ccc(C(=O)Nc3cccc(NS(C)(=O)=O)c3)c3occc23)c(C)c1	TWEAK-Fn14 inh 58.6
COc1ccccc1-c1sc2cc3c(cc2c1-c1ccc(OCCN2CCCCC2)cc1)OCO3	Peg3 promoter 100.1
CC(=O)c1cccc(NC(=O)/C=C/c2ccc([N+](=O)[O-])s2)c1	Peg3 promoter 99, TWEAK-Fn14 inh 84
S=C1Nc2ccccc2CS1	none
COc1ccc(C(=O)c2cc([N+](=O)[O-])ccc2N2CCOCC2)cc1	CF NFkB block 60
CCOC(=O)c1c(C)[nH]c(C(=O)N/N=C/c2cc([N+](=O)[O-])ccc2O)c1C	TROY signal inh 76.5, TWEAK-Fn14 inh 76.5
COc1ccc(CCNC(=O)c2cc([N+](=O)[O-])ccc2N2CCOCC2)cc1	none
O=C(Nc1ccc(N2CCOCC2)cc1)c1ccc2nc(-c3ccco3)c(-c3ccco3)nc2c1	none
COc1ccc(CC(N)c2csc(NC(=O)NCCc3ccc(OC)c(OC)c3)n2)cc1 (centres undefined)	none
CCc1ccc(C(=O)NC(=S)Nc2ccc(N3CCOCC3)cc2)cc1	TROY signal inh 52.6
Cc1sc2ncnc(N3CCC(C(=O)NNC(=O)c4ccccc4Cl)CC3)c2c1C	none
COc1ccc(C(CCNCc2ccc(N(C)C)cc2)c2ccccc2)cc1 (centres undefined)	Peg3 promoter 106.7
Cc1cc(C(N)=O)c2ccccc2n1	none
Cc1sc2ncnc(N3CCC(C(=O)NNC(=O)COc4ccc(Br)cc4)CC3)c2c1C	TROY signal inh 74.0, TWEAK-Fn14 inh 88.1
COc1ccc2nc3cc(Cl)ccc3c(Nc3cc(CN4CCCC4)c(O)c(CN4CCCC4)c3)c2n1	Peg3 promoter 96.6
CCc1nc2ccc(C(=O)Nc3cccc(NS(C)(=O)=O)c3)cn2c1N(C)CCN1CCOCC1	none
C=CCCC(=O)N1C[C@@H](CO)[C@@H](NC)C[C@H]1c1ccccc1Br	none
O=C(O)C1C2CCC1C(O)C2 (centres undefined)	none
Cc1ccnc(Nc2nc(-c3ccccc3)cs2)c1	TWEAK-Fn14 inh 52.7
Cc1nn(CC(=O)c2ccccc2Cl)c(C)c1[N+](=O)[O-]	TROY signal inh 57.4, TWEAK-Fn14 inh 52.0
COc1cc(NC(=O)OCc2ccccc2)c2ncccc2c1	none
C#CCOC(=O)c1ccccc1C(=O)n1nnc2ccccc21	TWEAK-Fn14 inh 55.3
NC(=S)N/N=C/c1coc2c(ccc3ccccc32)c1=O	TWEAK-Fn14 inh 51.1
O=C(O)C1CC(=O)N(c2ccc3c(c2)OCCO3)C1 (centres undefined)	TWEAK-Fn14 inh 62.8
COc1ccc(-c2nn(-c3ccccc3)cc2C(=O)n2nnc3ccccc32)cc1	Peg3 promoter 55.5
Cn1c(SCC(=O)Nc2ccc3c(c2)n(C)c(=O)n3C)nnc1-c1ccncc1	none
O=C(NCc1cccnc1)c1cc(C2CCCN(S(=O)(=O)c3cccs3)C2)on1 (centres undefined)	none
COc1ccc2[nH]c3nc(SC(C)C)nnc3c2c1	TROY signal inh 54.4, TWEAK-Fn14 inh 92.0
CC(=O)c1sc(NC(=O)C2COc3ccccc3O2)nc1C (centres undefined)	TROY signal inh 56, TWEAK-Fn14 inh 87
N#CCCN(C(=O)COC(=O)CNS(=O)(=O)c1ccc2ccccc2c1)c1ccccc1	none
Cc1ccc(NS(=O)(=O)c2c(C)[nH]c(C)c2C(=O)N2CCCCC2)c(Br)c1	none
O=c1cc(-c2ccccc2)nc(Sc2ccc([N+](=O)[O-])cc2[N+](=O)[O-])[nH]1	TWEAK-Fn14 inh 52.3
COc1ccccc1NC(=S)NCCc1c[nH]c2ccccc12	none
CC12CCC3c4ccc(O)c([N+](=O)[O-])c4CCC3C1CCC2=O (centres undefined)	none
CC(C)(C)c1ccc(NC(=O)COc2ccc(-n3ccnc3)cc2)cc1	TROY signal inh 75, TWEAK-Fn14 inh 93
Cc1cc(O)c(C=O)c2c1C(=O)Oc1c(CO)c(O)c3c(c1O2)C(O)OC3=O (centres undefined)	TWEAK-Fn14 inh 55.9
Brc1ccc2nc(C3CCCCC3)c(CC3CCCCC3)n2c1	none
CC1(C(=O)Nc2ccc3c(c2)OCCO3)CN(S(C)(=O)=O)CC(=O)N1CCc1ccccc1F (centres undefined)	none (no result: CF NFkB block, KKLEB cytotox, TROY signal inh, Peg3 promoter, TWEAK-Fn14 inh)
NC(=O)c1cc2c3ccccc3ccn2c1-c1ccccc1	TWEAK-Fn14 inh 52.5
N/C(=N\OC(=O)/C=C/c1ccc(Br)cc1)c1ccccn1	TROY signal inh 52.1, TWEAK-Fn14 inh 66.2
O=C(N/N=C/c1cc([N+](=O)[O-])ccc1O)NC12CC3CC(CC(C3)C1)C2	TROY signal inh 85.1, TWEAK-Fn14 inh 93.0
COc1cccc(NC(=O)CN(C)C(=O)c2ccc3c(c2)C(=O)N(CCC(C)C)C3=O)c1	none
Cc1cnc(C(=O)NC2CC(C)(C)Cc3c2cnn3-c2cccc(F)c2)cn1 (centres undefined)	none
Cc1ccc(C(=O)c2cc([N+](=O)[O-])ccc2N2CCOCC2)cc1	Peg3 promoter 52
CCc1nnc(NC(=O)c2nn(-c3ccccc3)nc2C)s1	none
Cc1ccc(SCC(=O)OCC(=O)NCCc2ccccc2)cc1C	none
O=C(c1cc(-c2ccc(F)cc2)on1)N1CCOCC1	none
CC1CCN(C2=NC(=O)/C(=C/c3cccc(O)c3)S2)CC1	none
Cc1nn(-c2ccccc2)c(C)c1NC(=O)COc1ccc2ccccc2c1	TROY signal inh 54.7
CC(=O)c1cn(CCOc2cc(C)ccc2C)c2ccccc12	TWEAK-Fn14 inh 100.0
NC(CO)c1csc(Nc2ccc(C(F)(F)F)cn2)n1 (centres undefined)	none
NC1=NC[C@H](Cc2ccccc2)N1CCCCC1CCCCC1	Peg3 promoter 71
COc1cccc(OC)c1OC(=O)C1CC(=O)N(c2ccc3c(c2)OCCO3)C1 (centres undefined)	TWEAK-Fn14 inh 68.0
